Experiment [1] in a line: antimalarial activity against Dd2 strain (AID 2302;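 active = growth inhibition above 50% at the single 2 µM test dose, taken to imply half-maximal potency below 2 µM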;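 also: 0% = DMSO untreated growth and 100% = chloroquine plus artemisinin killed control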). To be noted: P. falciparum Dd2 in RBCs, LDH growth readout, 72 h; at 2 µM; hits give high values.
A short description of experiment [2]: HepG2 cytotoxicity, primary screen, cytotoxicity control for P. falciparum antimalarial project, cell-based, ATP luminescence (AID 2303;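 active = inhibition above 50%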;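 also: 0% = DMSO wells and 100% = digitonin-killed cells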). To be noted: HepG2 viability, 24-48 h, at 10 µM, hits give high values.
Experiment [3] concerns the target L-lactate dehydrogenase (Plasmodium falciparum (isolate CDC / Honduras)) (UniProt Q27743). As to the kind of experiment: PfLDH activity inhibition – cell lysate, 3D7 strain, counter-screen for P. falciparum growth inhibition project (AID 2304).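 Also: 0% = vehicle and 100% = reference inhibitor.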 To be noted: P. falciparum 3D7 crude extract, LDH APAD/NBT absorbance; at 2 µM; hits give high values.
The nature of experiment [4]: inhibition of 3D7 malaria parasite growth – strain 3D7 (AID 2306).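 Also: 0% = DMSO wells and 100% = chloroquine plus artemisinin control wells.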 To be noted: P. falciparum 3D7 erythrocytic growth, LDH absorbance, 72 h; at 2 µM; hits give high values.
Experiment [5] has as its target Calcium-dependent protein kinase 1 (Plasmodium falciparum (isolate 3D7)) (UniProt P62344). Briefly: PfCDPK1 kinase inhibitors, biochemical, TCAMS library (AID 1159585; cut-off not given, nearly all actives have IC50 up to about 0.98 µM;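 also: inhibitors leave more ATP so luminescence rises with inhibition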). As to conditions: recombinant PfCDPK1, Kinase-Glo ATP depletion luminescence. (In general: Kinase-Glo measures the ATP left after a reaction by luminescence.)
Experiment [6] concerns the target Plasmodium falciparum protein kinase 6 (PK6, PF3D7_1337100) (UniProt Q8IDW1). As to the kind of experiment: PfPK6 kinase inhibitors, biochemical, TCAMS library (AID 1159586). To be noted: recombinant PfPK6, Kinase-Glo ATP depletion luminescence.
The target of experiment [7] is Protein kinase 7 (PK7), Plasmodium falciparum 3D7 (PF3D7_0213400) (UniProt Q7YTF7). As to the kind of experiment: inhibition of Plasmodium PK7 catalytic activity – biochemical, TCAMS antimalarial set, Kinase-Glo luminescence (AID 1159587). To be noted: recombinant PfPK7, Kinase-Glo ATP depletion luminescence.
Sequence of Protein kinase 7 (PK7), Plasmodium falciparum 3D7 (PF3D7_0213400) (Q7YTF7 1-343): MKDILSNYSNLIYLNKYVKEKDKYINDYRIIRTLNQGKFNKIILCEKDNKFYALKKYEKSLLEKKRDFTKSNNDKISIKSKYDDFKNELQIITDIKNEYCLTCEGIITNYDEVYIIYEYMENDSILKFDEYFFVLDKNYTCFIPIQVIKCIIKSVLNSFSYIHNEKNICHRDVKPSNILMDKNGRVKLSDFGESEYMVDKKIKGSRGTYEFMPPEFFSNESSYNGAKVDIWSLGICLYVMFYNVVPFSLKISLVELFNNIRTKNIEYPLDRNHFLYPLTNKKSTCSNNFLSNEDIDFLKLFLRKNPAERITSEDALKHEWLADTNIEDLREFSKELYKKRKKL
Experiment [8] has as its target Calcium-dependent protein kinase 4 (Plasmodium falciparum (isolate 3D7)) (UniProt Q8IBS5). As to the kind of experiment: PfCDPK4 kinase inhibitors, biochemical, TCAMS library (AID 1159588; cut-off not given, nearly all actives have IC50 up to about 0.91 µM). As to conditions: recombinant PfCDPK4, Kinase-Glo ATP depletion luminescence.

Values without a mark were called inactive. For some of these results: Measured potencies and affinities stand elsewhere. Calls of active or inactive are those of the source. Unless noted, no rule for the calls is given here.

Sequence of Plasmodium falciparum protein kinase 6 (PK6, PF3D7_1337100) (Q8IDW1 1-305): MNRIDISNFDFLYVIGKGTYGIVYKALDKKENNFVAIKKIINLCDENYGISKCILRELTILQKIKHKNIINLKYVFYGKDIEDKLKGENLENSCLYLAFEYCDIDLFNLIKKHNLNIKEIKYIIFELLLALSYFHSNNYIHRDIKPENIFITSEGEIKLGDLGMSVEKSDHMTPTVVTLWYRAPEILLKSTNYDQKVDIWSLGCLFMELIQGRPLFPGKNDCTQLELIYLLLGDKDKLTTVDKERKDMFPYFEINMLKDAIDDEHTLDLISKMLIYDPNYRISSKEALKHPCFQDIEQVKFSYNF
Sequence of Calcium-dependent protein kinase 4 (Plasmodium falciparum (isolate 3D7)) (Q8IBS5 whole entry, looked up): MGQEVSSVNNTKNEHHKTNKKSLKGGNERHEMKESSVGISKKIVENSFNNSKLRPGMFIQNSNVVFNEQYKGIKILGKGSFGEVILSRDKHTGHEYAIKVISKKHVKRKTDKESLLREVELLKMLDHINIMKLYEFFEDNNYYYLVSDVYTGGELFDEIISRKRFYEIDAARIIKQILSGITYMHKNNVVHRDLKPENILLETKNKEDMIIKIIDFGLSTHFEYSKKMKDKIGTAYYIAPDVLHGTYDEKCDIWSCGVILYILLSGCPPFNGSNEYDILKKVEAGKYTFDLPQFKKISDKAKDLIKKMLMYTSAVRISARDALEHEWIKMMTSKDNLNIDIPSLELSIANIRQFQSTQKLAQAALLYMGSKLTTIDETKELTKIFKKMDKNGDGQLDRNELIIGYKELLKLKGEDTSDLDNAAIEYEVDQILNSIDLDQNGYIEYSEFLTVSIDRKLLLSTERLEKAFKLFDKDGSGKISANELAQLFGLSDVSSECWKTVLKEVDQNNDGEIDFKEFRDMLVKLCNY
Sequence of Calcium-dependent protein kinase 1 (Plasmodium falciparum (isolate 3D7)) (P62344 whole entry, looked up): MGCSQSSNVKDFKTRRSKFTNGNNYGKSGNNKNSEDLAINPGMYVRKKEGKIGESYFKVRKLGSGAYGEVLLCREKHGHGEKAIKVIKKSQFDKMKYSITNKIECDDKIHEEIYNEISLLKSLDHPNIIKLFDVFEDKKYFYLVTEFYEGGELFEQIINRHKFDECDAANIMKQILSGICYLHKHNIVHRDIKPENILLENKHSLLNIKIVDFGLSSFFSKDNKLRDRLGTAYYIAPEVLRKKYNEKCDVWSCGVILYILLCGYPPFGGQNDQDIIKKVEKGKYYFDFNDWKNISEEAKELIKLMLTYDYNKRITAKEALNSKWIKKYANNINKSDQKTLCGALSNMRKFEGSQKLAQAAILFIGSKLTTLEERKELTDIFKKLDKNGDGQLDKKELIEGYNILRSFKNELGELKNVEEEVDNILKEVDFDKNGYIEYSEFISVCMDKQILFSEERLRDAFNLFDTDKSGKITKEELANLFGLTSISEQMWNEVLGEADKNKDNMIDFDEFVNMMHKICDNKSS
Sequence of L-lactate dehydrogenase (Plasmodium falciparum (isolate CDC / Honduras)) (Q27743 whole entry, looked up): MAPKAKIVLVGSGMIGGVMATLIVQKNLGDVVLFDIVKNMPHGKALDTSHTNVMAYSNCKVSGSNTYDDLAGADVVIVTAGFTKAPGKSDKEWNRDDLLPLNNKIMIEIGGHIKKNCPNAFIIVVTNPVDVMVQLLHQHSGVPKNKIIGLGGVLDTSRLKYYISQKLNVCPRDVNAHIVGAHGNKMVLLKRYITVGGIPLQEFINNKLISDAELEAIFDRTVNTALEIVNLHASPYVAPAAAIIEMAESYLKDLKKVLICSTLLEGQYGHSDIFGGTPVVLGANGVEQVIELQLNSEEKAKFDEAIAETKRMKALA

Turning to `COc1ccccc1-c1cc(C(=O)N2CCN(S(=O)(=O)c3ccc(C)cc3)CC2)[nH]n1`, the growth inhibition in experiment [1] and in experiment [4] was 88% (active) in each case. For the same molecule, the inhibition is -12% in experiment [2] and -4% in experiment [3]. Besides, the result in experiment [5], in experiment [6], in experiment [7] and in experiment [8] was inactive.
In the case of `CS(=O)(=O)c1ccc(-c2cnc(N)c(-c3cccc(CO)c3)c2)cc1`, the growth inhibition in experiment [1] is 51% (active); in experiment [4] it was 98% (active). Moreover, the inhibition is -4% in experiment [2] and 0% in experiment [3]. For the same molecule, the result in experiment [5], in experiment [6], in experiment [7] and in experiment [8] was inactive.
Take `O=C(Nc1cccc(C(F)(F)F)c1)Nc1ccc(F)c([N+](=O)[O-])c1`: the growth inhibition in experiment [1] is 100% (active); in experiment [4], 101% (active). Besides, the results for the inhibition in experiment [2] and in experiment [3] were 43% and -4%, respectively. Besides, the outcome in experiment [5], in experiment [6], in experiment [7] and in experiment [8] was inactive.
As for `O=C(NCc1ccccc1)Nc1ccc(-c2ccc(-c3nc4ccc(C(F)(F)F)cc4[nH]3)cc2)cc1`, the growth inhibition in experiment [1] is 23%; in experiment [4], 99% (active). Moreover, the figures for the inhibition in experiment [2] and in experiment [3] were 40% and 4%, respectively. The outcome in experiment [5], in experiment [6], in experiment [7] and in experiment [8] was inactive.
As to `O=C(c1csc(-c2cccnc2)n1)N1CCc2cc3nccc(N4CCN5CCC[C@H]5C4)c3cc21`, the growth inhibition in experiment [1] is 78% (active); in experiment [4], 97% (active). The inhibition in experiment [2] is -7%; in experiment [3] it was -3%. Moreover, the outcome in experiment [5], in experiment [6], in experiment [7] and in experiment [8] was inactive.
With `O=C(/C=C/c1ccc(Cl)c(Cl)c1)NCCCCCN1CCCC(CNS(=O)(=O)c2cccc(C(F)(F)F)c2)C1` (stereo not given), the growth inhibition in experiment [1] is 0%; in experiment [4] it was 92% (active). For the same molecule, the inhibition in experiment [2] is 73% (active); in experiment [3], 5%. For the same molecule, the result in experiment [5], in experiment [6], in experiment [7] and in experiment [8] was inactive.
As to `CCOC(=O)c1cccc(N/C(N)=N/c2nc(C)cc(NCCc3ccccc3)n2)c1`, the growth inhibition in experiment [1] is 72% (active); in experiment [4], 102% (active). Besides, the inhibition in experiment [2] was 21%; in experiment [3], -6%. The result in experiment [5], in experiment [6], in experiment [7] and in experiment [8] was inactive.
As to `Cc1ccc(NC(=O)c2ccc(CN3CCCN(Cc4cccc(O)c4)CC3)cc2)cc1F`, the growth inhibition in experiment [1] was 31%; in experiment [4], 97% (active). Moreover, the inhibition in experiment [2] was 48%; in experiment [3], -2%. Besides, the outcome in experiment [5], in experiment [6], in experiment [7] and in experiment [8] was inactive.
Consider `C=CCc1cccc(OC)c1OCCCON1C(N)=NC(N)=NC1(C)C`, for which the growth inhibition in experiment [1] was 95% (active); in experiment [4], 94% (active). The results for the inhibition in experiment [2] and in experiment [3] were 58% (active) and -1%, respectively. Further, the outcome in experiment [5], in experiment [6], in experiment [7] and in experiment [8] was inactive.
As to `N#Cc1cccc(C(=O)NC2CCN(CCCCCNC(=O)/C=C/c3ccc(Cl)c(Cl)c3)CC2)c1`, the growth inhibition in experiment [1] is -1%; in experiment [4] it was 103% (active). Further, the inhibition is 11% in experiment [2] and -9% in experiment [3]. Besides, the outcome in experiment [5], in experiment [6], in experiment [7] and in experiment [8] was inactive.
On to `CCCCN1CCN(CC(O)CNC(=O)Nc2ccc(Cl)cc2)CC1` (stereo not given), for which the growth inhibition is 99% (active) in experiment [1] and 101% (active) in experiment [4]. The inhibition in experiment [2] is 17%; in experiment [3], -3%. Also, the result in experiment [5], in experiment [6], in experiment [7] and in experiment [8] was inactive.
Regarding `Cc1cccc2[nH]c(-c3ccc(-c4cccc(CN5CC(C)OC(C)C5)c4)s3)nc12` (stereo not given), the growth inhibition in experiment [1] was 79% (active); in experiment [4], 98% (active). For the same molecule, the inhibition in experiment [2] was 6%; in experiment [3], -5%. The outcome in experiment [5], in experiment [6], in experiment [7] and in experiment [8] was inactive.
Regarding `Cc1ccccc1C1CCN(C2CCC(NC(=O)c3cncc(-c4ccccc4)c3)CC2)CC1` (stereo not given), the figures for the growth inhibition in experiment [1] and in experiment [4] were 92% (active) and 101% (active), respectively. Moreover, the figures for the inhibition in experiment [2] and in experiment [3] were 27% and -1%, respectively. For the same molecule, the outcome in experiment [5], in experiment [6], in experiment [7] and in experiment [8] was inactive.
Turning to `CC(C)COc1ccc(Cl)cc1Cc1ccc(-c2nc3ccc(Br)cc3[nH]2)o1`, the growth inhibition was 75% (active) in experiment [1] and 80% (active) in experiment [4]. Further, the inhibition in experiment [2] is 19%; in experiment [3], -3%. For the same molecule, the outcome in experiment [5], in experiment [6], in experiment [7] and in experiment [8] was inactive.
Turning to `CCOc1cc2ncnc(Nc3ccc(OCc4ccccc4F)c(Cl)c3)c2cc1OCC`, the growth inhibition in experiment [1] was 74% (active); in experiment [4] it was 101% (active). Also, the values for the inhibition in experiment [2] and in experiment [3] were 4% and -2%, respectively. Also, the outcome in experiment [5], in experiment [6], in experiment [7] and in experiment [8] was inactive.
Take `CCS[C@@H]1O[C@H](COC(=O)c2ccccc2)[C@H](OC(=O)c2ccccc2)[C@H](OC(=O)c2ccccc2)[C@H]1OC(=O)c1ccccc1`: the growth inhibition in experiment [1] was 52% (active); in experiment [4], 98% (active). For the same molecule, the inhibition was 4% in experiment [2] and 5% in experiment [3]. Further, the outcome in experiment [5], in experiment [6], in experiment [7] and in experiment [8] was inactive.
Take `CCN1CCN(CC(O)CNC(=O)Nc2ccc(Cl)cc2)CC1` (stereo not given): the growth inhibition in experiment [1] was 99% (active); in experiment [4], 100% (active). The inhibition in experiment [2] was 29%; in experiment [3] it was 3%. The outcome in experiment [5], in experiment [6], in experiment [7] and in experiment [8] was inactive.
For the molecule `COc1ccc(CNC2Cc3ccccc3C2)cc1-c1ccc(S(=O)(=O)NCCN2CCCC2)s1`, the growth inhibition in experiment [1] was 100% (active); in experiment [4], 101% (active). Also, the inhibition in experiment [2] was 89% (active); in experiment [3], 4%. Further, the result in experiment [5], in experiment [6], in experiment [7] and in experiment [8] was inactive.
As to `COc1cccc(-c2cnc(N)c(-c3nc4ccc(F)cc4[nH]3)c2)c1`, the growth inhibition in experiment [1] is 43%; in experiment [4], 97% (active). The inhibition in experiment [2] is 47%; in experiment [3], 5%. Besides, the outcome in experiment [5], in experiment [6], in experiment [7] and in experiment [8] was inactive.
With `O=C(NCc1ccccc1)c1ccc(C(=O)NCC2CNCCO2)cc1` (stereo not given), the growth inhibition was -1% in experiment [1] and 92% (active) in experiment [4]. Also, the inhibition is 4% in experiment [2] and -4% in experiment [3]. Besides, the outcome in experiment [5], in experiment [6], in experiment [7] and in experiment [8] was inactive.

What is called inhibition is the drop in the measured response relative to a control, in per cent.

These data come from PubChem BioAssay.
